In PubChem BioAssay (Tox21):
Inconclusive results are not listed. Active and inactive are the calls of the source. Unless noted, the call rests on the fitted dose curve.

Legend:
[1] = Nuclear factor erythroid 2-related factor 2/antioxidant responsive element (Nrf2/ARE) small molecule agonists: qHTS cell viability counter screen in human keratinocytes (AID 1919968; active means well fitted curve in the direction sought with a large enough effect in the repeat runs; an effect the other way counts as inactive or inconclusive; further: nearly all actives have a fitted effect of over 55% in size)
Summary of the method: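 In human HaCaT keratinocytes stably expressing an ARE-driven luciferase, compound exposure lasted 23 h at 37 C under 5% CO2. Viable cells are quantified with a protease-based fluorogenic reagent (CellTiter-Fluor) read 1 h after addition.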

[2] = Nuclear factor erythroid 2-related factor 2/antioxidant responsive element (Nrf2/ARE) small molecule agonists: luciferase reporter gene qHTS assay in human keratinocytes (AID 1919969); further: nearly all actives have a fitted effect of over 35% in size
[3] = target: Gonadotropin-releasing hormone receptor (Homo sapiens) (UniProt P30968); experiment: Human gonadotropin-releasing hormone receptor (GnRHR) small molecule agonists, calcium flux assay in GnRHR-HEK293 cells (AID 1920063); further: nearly all actives have a fitted effect of over 35% in size
Summary of the method: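 Intracellular calcium rise is the read-out: engineered human GnRHR HEK293 cells, dye-loaded, are exposed to DMSO-dissolved compounds and fluorescence at Ex/Em 480/540 is tracked for 3 min.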

[4] = target: KiSS-1 receptor (Homo sapiens) (UniProt Q969F8); experiment: Human kisspeptin (KISS1R) small molecule agonists, calcium flux assay in KISS1R-HEK293 cells (AID 1920064; active means well fitted curve in the direction sought with a large enough effect in the repeat runs; an effect the other way counts as inactive or inconclusive)
Summary of the method: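 Concentration-response testing used 15 concentrations in triplicate on human KISS1R-expressing HEK293 cells. Calcium-dependent fluorescence (Ex/Em 480/540) was followed kinetically for 3 min after compound transfer.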

[5] = G protein-coupled receptor (GPCR) small molecule agonists, calcium flux assay: HEK293 wild type cell line counter screen (AID 1920065)
Summary of the method: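 Fluorescence intensity signals activation. After overnight (18 h) culture and a 1 h calcium dye load at 37 C, compounds are added by pin tool and the plate read at 480/540 nm for 3 min in 1 s steps.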

[6] = p53 small molecule agonists, cell-based qHTS assay with human liver microsomes (AID 1963577);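 further: p53 response element beta-lactamase reporter cells with liver microsomes plus NADPH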
Summary of the method: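 16 h, 37 C exposure of p53RE-bla cells to compounds with human liver microsomes and NADPH (0.5 mg/mL final each); detection via LiveBLAzer mixture, 2 h dark at room temperature.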

[7] = p53 small molecule agonists, cell-based qHTS assay with rat liver microsomes (AID 1963578)
Summary of the method: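 With rat liver microsomes and NADPH present (0.5 mg/mL final each), p53RE-bla cells are treated with compound for 16 h at 37 C. LiveBLAzer detection mixture is then applied for 2 h at room temperature in the dark.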

[8] = p53 small molecule agonists, cell-based qHTS assay with human liver microsomes: qHTS cell viability counter screen (AID 1963579); further: nearly all actives have a fitted effect of over 45% in size
Summary of the method: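 In this multiplexed counter screen, the reporter plates were subsequently treated with CellTiter-Glo so that cell viability, reflected by luminescence, could be recorded for p53RE-bla cells dosed 16 h with compounds under microsomal activation (HLM and NADPH).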

[9] = p53 small molecule agonists, cell-based qHTS assay with rat liver microsomes: qHTS cell viability counter screen (AID 1963580); further: nearly all actives have a fitted effect of over 45% in size
Summary of the method: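 Cytotoxicity counter screen: intracellular ATP read by CellTiter-Glo luminescence in the p53 reporter wells. HCT-116 p53RE-bla cells were treated for 16 h at 37 C alongside rat liver microsomes and NADPH, each 0.5 mg/mL final.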

[10] = p53 small molecule agonists, cell-based qHTS assay: qHTS cell viability counter screen (AID 1963581); further: nearly all actives have a fitted effect of over 45% in size
Summary of the method: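 Luminescence from CellTiter-Glo, reflecting ATP content, serves as the cytotoxicity measure; it is taken after the 2 h reporter substrate step in HCT-116 p53RE-bla cells dosed for 16 h at 37 C.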

[11] = p53 small molecule agonists, cell-based qHTS assay (AID 1963582; active means well fitted activation curve with a large enough effect in the signal ratio in the repeat runs, not every such curve was filed as active; the % refers to the signal ratio)
Summary of the method: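 After plating, p53RE-bla cells sat 5 h in the incubator; compounds or DMSO vehicle were pinned in; a 16 h incubation at 37 C followed; FRET substrate was added and, 2 h later at RT, fluorescence was measured.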

[12] = target: 5-hydroxytryptamine receptor 2A (Homo sapiens) (UniProt P28223); experiment: 5-hydroxytryptamine receptor 2A (HTR2A) small molecule agonists, cell-based qHTS assay (AID 1963587); further: nearly all actives have a fitted effect of over 30% in size
Summary of the method: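 Kinetic calcium-flux fluorescence (2 min, 1 sec intervals) after compound addition in agonist mode. HTR2A-CHO cells were cultured 18 h, then dye-loaded 1 h at 37 C.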

[13] = target: Muscarinic acetylcholine receptor M1 (Homo sapiens) (UniProt P11229); experiment: Cholinergic receptor muscarinic 1 (CHRM1) small molecule antagonists, cell-based qHTS assay (AID 1963588); further: nearly all actives have a fitted effect of over 40% in size
Summary of the method: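 Compounds were tested at 15 concentrations in three independent runs. Dye-loaded CHRM1-CHO cells were exposed 5 min at room temperature before stimulation by acetylcholine added at 50nM. Intracellular calcium was read kinetically on FDSS for 3 min.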

[14] = target: Muscarinic acetylcholine receptor M1 (Homo sapiens) (UniProt P11229); experiment: Cholinergic receptor muscarinic 1 (CHRM1) small molecule agonists, cell-based qHTS assay (AID 1963589); further: nearly all actives have a fitted effect of over 35% in size
Summary of the method: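 Fluorescent calcium dye reports M1 activation in stably transfected CHO cells. Compounds, 15 concentrations, added after 1 h dye loading at 37 C; kinetic reading at 1 sec intervals.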

[15] = cAMP Responsive Elements (CRE) small molecule agonists, cell-based qHTS assay (AID 1963590)
Summary of the method: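 Compound exposure lasted 3 h at 37 C/5% CO2 in CRE-bla HEK 293T cells grown in assay medium with 10% dialyzed FBS and 25 mM HEPES. Reporter signal came from LiveBLAzer B/G FRET substrate, 2 h, room temperature.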

[16] = cAMP Responsive Elements (CRE) small molecule antagonists, cell-based qHTS assay (AID 1963591; active means well fitted inhibition curve with a large enough effect in the signal ratio in the repeat runs, not every such curve was filed as active; the % refers to the signal ratio)
Summary of the method: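 Stimulation used NKH477 at a final 0.25 uM for 3 h in compound-treated CRE-bla HEK293T cells, seeded 18 h beforehand. Reporter activity was measured with LiveBLAzer B/G FRET substrate after 2 h at room temperature.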

[17] = target: Beta-2 adrenergic receptor (Homo sapiens) (UniProt P07550); experiment: Adrenergic beta2 receptor (ADRB2) small molecule antagonists, cell-based qHTS assay (AID 1963592); further: series mostly up to about 92 µM; nearly all actives have a fitted effect of over 50% in size
Summary of the method: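 Assay format: CHO-ADRB2 cells, 18-20hr seeding at 37C/5% CO2, then compound plus 1nM isoproterenol agonist mix for 0.5hr RT. Homogeneous time-resolved fluorescence cAMP detection after 1hr, expressed as 665/615 nm ratio.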

[18] = target: D(2) dopamine receptor (Homo sapiens) (UniProt P14416); experiment: Dopamine D2 receptor (DRD2) small molecule agonists, cell-based qHTS assay (AID 1963594); further: nearly all actives have a fitted effect of over 35% in size
Summary of the method: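 cAMP accumulation in DRD2-HEK293 cells measured by HTRF after 1 h detection; compounds added 10 min before NKH477 (200nM […]) forskolin-analogue stimulation, 30 min at room temperature, with Ro20-1724 present at 0.1 mM final.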

[19] = target: Beta-2 adrenergic receptor (Homo sapiens) (UniProt P07550); experiment: Adrenergic beta2 receptor (ADRB2) small molecule agonists, cell-based qHTS assay (AID 1963593);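 further: CHO cells stably overexpressing human ADRB2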
Summary of the method: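 CHO cells stably over-expressing ADRB2 were plated overnight at 37C, then dosed with compounds plus a stimulation mix containing 100uM IBMX and 25uM Ro-20-1724 for 0.5hr at room temperature. cAMP was measured by HTRF competition, 1hr.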

[20] = target: D(2) dopamine receptor (Homo sapiens) (UniProt P14416); experiment: Dopamine D2 receptor (DRD2) small molecule antagonists, cell-based qHTS assay (AID 1963595; active means well fitted inhibition curve with a large enough effect in the signal ratio in the repeat runs, with a control signal flat; the % refers to the signal ratio)
Summary of the method: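 Antagonist mode in DRD2-HEK293 cells: after compound addition with 0.1 mM Ro20-1724, cells received quinpirole (12 nM) and NKH477 (200 nM) for 30 min at room temperature; HTRF cAMP read after 1 h detection.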
On the % scale 0 is the no-effect control and ±100 the full control effect.

Sequence of Gonadotropin-releasing hormone receptor (Homo sapiens) (P30968 whole entry, looked up): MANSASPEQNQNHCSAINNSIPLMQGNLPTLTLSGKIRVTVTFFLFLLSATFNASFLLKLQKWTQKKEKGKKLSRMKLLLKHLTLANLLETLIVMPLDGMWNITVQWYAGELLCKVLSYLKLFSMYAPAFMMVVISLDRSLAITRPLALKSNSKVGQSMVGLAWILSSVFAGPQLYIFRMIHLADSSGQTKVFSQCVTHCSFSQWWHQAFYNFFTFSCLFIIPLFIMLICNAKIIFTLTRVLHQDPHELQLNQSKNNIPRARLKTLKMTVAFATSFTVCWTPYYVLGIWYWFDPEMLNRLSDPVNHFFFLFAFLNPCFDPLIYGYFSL
Sequence of Beta-2 adrenergic receptor (Homo sapiens) (P07550 whole entry, looked up): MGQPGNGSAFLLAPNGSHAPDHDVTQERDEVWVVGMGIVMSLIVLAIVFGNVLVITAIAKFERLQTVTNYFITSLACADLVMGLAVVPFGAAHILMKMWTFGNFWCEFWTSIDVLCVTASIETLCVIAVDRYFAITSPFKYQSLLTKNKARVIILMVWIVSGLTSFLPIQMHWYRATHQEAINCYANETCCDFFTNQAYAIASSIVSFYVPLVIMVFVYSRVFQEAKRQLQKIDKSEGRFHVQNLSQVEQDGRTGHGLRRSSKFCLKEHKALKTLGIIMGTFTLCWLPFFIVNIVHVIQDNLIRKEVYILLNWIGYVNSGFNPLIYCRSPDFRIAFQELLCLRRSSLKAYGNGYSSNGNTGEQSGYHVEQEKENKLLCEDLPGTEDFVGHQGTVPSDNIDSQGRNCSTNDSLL
Sequence of D(2) dopamine receptor (Homo sapiens) (P14416 whole entry, looked up): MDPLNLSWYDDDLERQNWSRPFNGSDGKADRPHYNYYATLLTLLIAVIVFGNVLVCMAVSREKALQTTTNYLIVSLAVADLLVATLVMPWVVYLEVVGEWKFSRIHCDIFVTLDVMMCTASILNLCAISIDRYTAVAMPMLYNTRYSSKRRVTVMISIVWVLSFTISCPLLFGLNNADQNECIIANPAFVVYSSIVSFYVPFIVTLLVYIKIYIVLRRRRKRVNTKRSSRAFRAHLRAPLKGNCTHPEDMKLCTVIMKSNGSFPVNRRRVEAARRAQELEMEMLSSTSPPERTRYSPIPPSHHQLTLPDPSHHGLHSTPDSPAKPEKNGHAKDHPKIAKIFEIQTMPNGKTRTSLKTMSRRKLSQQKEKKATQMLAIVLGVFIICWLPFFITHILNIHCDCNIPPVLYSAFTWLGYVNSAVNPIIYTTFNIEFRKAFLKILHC
Sequence of Muscarinic acetylcholine receptor M1 (Homo sapiens) (P11229 whole entry, looked up): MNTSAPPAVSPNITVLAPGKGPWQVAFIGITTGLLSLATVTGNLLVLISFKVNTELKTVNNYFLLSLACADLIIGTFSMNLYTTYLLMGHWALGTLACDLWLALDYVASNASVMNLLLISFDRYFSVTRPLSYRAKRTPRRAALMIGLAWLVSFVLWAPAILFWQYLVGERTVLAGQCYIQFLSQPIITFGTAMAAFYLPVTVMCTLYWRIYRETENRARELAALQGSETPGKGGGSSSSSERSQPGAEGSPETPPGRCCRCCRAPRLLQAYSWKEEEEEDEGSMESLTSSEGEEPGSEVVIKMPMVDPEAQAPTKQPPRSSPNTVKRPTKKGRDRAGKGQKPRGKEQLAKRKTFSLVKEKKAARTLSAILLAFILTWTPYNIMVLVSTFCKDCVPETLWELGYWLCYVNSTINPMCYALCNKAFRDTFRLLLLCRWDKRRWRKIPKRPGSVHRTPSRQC
Sequence of 5-hydroxytryptamine receptor 2A (Homo sapiens) (P28223 whole entry, looked up): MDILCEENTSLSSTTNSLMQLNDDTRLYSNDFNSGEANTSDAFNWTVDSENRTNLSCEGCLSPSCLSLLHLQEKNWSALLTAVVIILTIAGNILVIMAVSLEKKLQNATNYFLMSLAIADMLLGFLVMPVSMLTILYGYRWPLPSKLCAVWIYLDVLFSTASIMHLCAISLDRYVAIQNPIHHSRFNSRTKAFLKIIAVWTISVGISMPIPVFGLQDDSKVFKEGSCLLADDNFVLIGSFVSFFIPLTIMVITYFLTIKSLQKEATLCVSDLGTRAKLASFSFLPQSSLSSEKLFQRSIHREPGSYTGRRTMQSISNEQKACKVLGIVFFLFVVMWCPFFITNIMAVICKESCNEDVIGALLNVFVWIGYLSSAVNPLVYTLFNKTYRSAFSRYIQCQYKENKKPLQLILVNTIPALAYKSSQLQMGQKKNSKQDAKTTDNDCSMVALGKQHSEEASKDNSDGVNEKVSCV
Sequence of KiSS-1 receptor (Homo sapiens) (Q969F8 whole entry, looked up): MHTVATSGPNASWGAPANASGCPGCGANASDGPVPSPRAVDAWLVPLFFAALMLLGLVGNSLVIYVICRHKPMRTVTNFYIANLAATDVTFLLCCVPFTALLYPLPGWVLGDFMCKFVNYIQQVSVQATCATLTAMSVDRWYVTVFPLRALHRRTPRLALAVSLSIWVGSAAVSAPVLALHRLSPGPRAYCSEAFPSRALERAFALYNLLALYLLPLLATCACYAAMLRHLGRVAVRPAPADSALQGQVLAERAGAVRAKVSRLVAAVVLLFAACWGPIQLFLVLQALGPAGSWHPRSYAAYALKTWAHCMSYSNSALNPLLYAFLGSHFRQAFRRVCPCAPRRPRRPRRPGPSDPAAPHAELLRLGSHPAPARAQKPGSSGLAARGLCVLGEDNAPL

CCCCCc1cccc(=O)o1
inactive: Potency [1] | Potency [2] | Potency [3] | Potency [4] | Potency [5] | Potency [6] | Potency [7] | Potency [8] | Potency [9] | Potency [10] | Potency [11] | Potency [12] | Potency [13] | Potency [14] | Potency [15] | Potency [16] | Potency [17] | Potency [18]

CCCOCCC
inactive: Potency [1] | Potency [2] | Potency [3] | Potency [4] | Potency [5] | Potency [6] | Potency [7] | Potency [8] | Potency [9] | Potency [10] | Potency [12] | Potency [13] | Potency [14] | Potency [15] | Potency [16] | Potency [17] | Potency [19] | Potency [18] | Potency [20]

NC[C@H]1O[C@H](O[C@H]2[C@H](O)[C@@H](O[C@H]3O[C@H](CO)[C@@H](O)[C@H](N)[C@H]3O)[C@H](N)C[C@@H]2N)[C@H](N)[C@@H](O)[C@@H]1O
inactive: activity change, negative = cytotoxicity [1] -0.0182% [at 19 µM] | activity, positive = activation [2] 2.7% [at 19 µM] | activity change [3] 5.96% [at 11.8 µM, stronger effect = higher value] | activation [4] -0.341% [at 15.8 µM] | activation [5] -0.87% [at 11.8 µM] | activation [6] -1.52% [at 13.5 µM] | activation [7] -0.665% [at 13.6 µM] | activity change, negative = cytotoxicity [8] -3.3% [at 13.5 µM] | activity change, negative = cytotoxicity [9] 3.53% [at 13.5 µM] | activity change, negative = cytotoxicity [10] -25.6% [at 13.5 µM] | activation [12] -0.88% [at 15.9 µM] | activity, negative = inhibition [13] 7.06% [at 12.6 µM] | activation [14] -0.129% [at 15.8 µM] | activation [15] 0.862% [at 19 µM] | activity change, negative = inhibition [16] 0.145% [at 18.9 µM] | activity change, negative = inhibition [17] 5.76% [at 19 µM] | activation [19] 1.3% [at 19 µM] | activation [18] -0.355% [at 19 µM] | activity change, negative = inhibition [20] 13% [at 18.9 µM]

CCOC(=O)c1ccc(C)cc1
inactive: Potency [1] | Potency [2] | Potency [3] | Potency [4] | Potency [5] | Potency [6] | Potency [7] | Potency [8] | Potency [9] | Potency [10] | Potency [12] | Potency [13] | Potency [14] | Potency [15] | Potency [16] | Potency [17] | Potency [19] | Potency [18]
